{
  "source": "the supplement of paper PMC8728848",
  "assay_in_all_cases": "glycan array binding signal (z-score within array); higher = stronger binding",
  "details_in_all_cases": "glycan notation: IUPAC condensed, linker removed",
  "key": {"[1]": {"molecular_target": "Fuc(a1-2)Gal(b1-3)GalNAc(b1-3)Gal(a1-4)Gal(b1-4)Glc", "how_it_was_run": "(§1)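 The binding signal is a Z-score computed within each array and averaged over linkers. Arrays of the same protein sequence at different concentrations or buffers were also averaged together. Data originate from 3228 arrays in the Consortium for Functional Glycomics database, kept only where the protein sequence was available.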"}, "[2]": {"molecular_target": "Fuc(a1-2)Gal(b1-3)GlcNAc(b1-3)Gal(b1-4)Glc", "how_it_was_run": "as §1"}, "[3]": {"molecular_target": "Fuc(a1-2)Gal(b1-3)[Fuc(a1-4)]GlcNAc", "how_it_was_run": "as §1"}, "[4]": {"molecular_target": "Fuc(a1-2)Gal(b1-4)Glc", "how_it_was_run": "as §1"}, "[5]": {"molecular_target": "Fuc(a1-2)[Gal(a1-3)]Gal(b1-4)GlcNAc(b1-2)Man(a1-3)[Fuc(a1-2)[Gal(a1-3)]Gal(b1-4)GlcNAc(b1-2)Man(a1-6)]Man(b1-4)GlcNAc(b1-4)GlcNAc", "how_it_was_run": "as §1"}, "[6]": {"molecular_target": "Fuc(a1-2)[Gal(a1-4)]Gal(b1-4)GlcNAc", "how_it_was_run": "as §1"}, "[7]": {"molecular_target": "Fuc(a1-2)[GalNAc(a1-3)]Gal(b1-3)GlcNAc(b1-2)Man(a1-3)[Fuc(a1-2)[GalNAc(a1-3)]Gal(b1-3)GlcNAc(b1-2)Man(a1-6)]Man(b1-4)GlcNAc(b1-4)GlcNAc", "how_it_was_run": "as §1"}, "[8]": {"molecular_target": "Fuc(a1-2)[GalNAc(a1-3)]Gal(b1-4)[Fuc(a1-3)]GlcNAc(b1-3)GalNAc", "how_it_was_run": "as §1"}, "[9]": {"molecular_target": "Fuc(a1-3)[Gal(b1-4)]GlcNAc(b1-6)GalNAc", "how_it_was_run": "as §1"}, "[10]": {"molecular_target": "Gal(a1-3)Gal(b1-3)GlcNAc(b1-2)Man(a1-3)[Gal(a1-3)Gal(b1-3)GlcNAc(b1-2)Man(a1-6)]Man(b1-4)GlcNAc(b1-4)GlcNAc", "how_it_was_run": "as §1"}, "[11]": {"molecular_target": "Gal(a1-3)Gal(b1-3)GlcNAc(b1-3)GalNAc", "how_it_was_run": "as §1"}, "[12]": {"molecular_target": "Gal(a1-3)GalNAc", "how_it_was_run": "as §1"}, "[13]": {"molecular_target": "Gal(b1-3)Gal", "how_it_was_run": "as §1"}, "[14]": {"molecular_target": "Gal(b1-3)Gal(b1-4)GlcNAc", "how_it_was_run": "as §1"}, "[15]": {"molecular_target": "Gal(b1-3)GalNAc", "how_it_was_run": "as §1"}, "[16]": {"molecular_target": "Gal(b1-3)GalNAc(a1-3)[Fuc(a1-2)]Gal(b1-4)Glc", "how_it_was_run": "as §1"}, "[17]": {"molecular_target": "Gal(b1-3)GalNAc(b1-3)Gal", "how_it_was_run": "as §1"}, "[18]": {"molecular_target": "Gal(b1-3)GalNAc(b1-4)Gal(b1-4)Glc", "how_it_was_run": "as §1"}, "[19]": {"molecular_target": "Gal(b1-3)GalNAc(b1-4)[Neu5Ac(a2-3)]Gal(b1-4)Glc", "how_it_was_run": "as §1"}, "[20]": {"molecular_target": "Gal(b1-3)GlcNAc6S", "how_it_was_run": "as §1"}, "[21]": {"molecular_target": "Gal(b1-3)[Fuc(a1-4)]GlcNAc", "how_it_was_run": "as §1"}, "[22]": {"molecular_target": "Gal(b1-3)[GlcNAc(b1-6)]GalNAc", "how_it_was_run": "as §1"}, "[23]": {"molecular_target": "Gal(b1-3)[Neu5Ac(a2-6)]GalNAc", "how_it_was_run": "as §1"}, "[24]": {"molecular_target": "Gal(b1-4)Glc6S", "how_it_was_run": "as §1"}},
  "note": "The entries come from a sample that favours the strongest signals as a whole.",
  "data": [
    {"binder": "CFEM-PPl (Pichia pastoris), F2QPV1 (protein) AVATPPACLLACAAEVVKESSDCDALNNIQCICENEGSAIHACLESTCPDGLSSTALQSFEDVCESVGTEANLDE", "values": [
      {"measurement": "glycan array binding signal (z-score)", "setting": "[1]", "result": -0.182},
      {"measurement": "glycan array binding signal (z-score)", "setting": "[2]", "result": -0.261},
      {"measurement": "glycan array binding signal (z-score)", "setting": "[3]", "result": -0.299},
      {"measurement": "glycan array binding signal (z-score)", "setting": "[4]", "result": -0.216},
      {"measurement": "glycan array binding signal (z-score)", "setting": "[5]", "result": -0.252},
      {"measurement": "glycan array binding signal (z-score)", "setting": "[6]", "result": -0.168},
      {"measurement": "glycan array binding signal (z-score)", "setting": "[7]", "result": -0.271},
      {"measurement": "glycan array binding signal (z-score)", "setting": "[8]", "result": 2.17},
      {"measurement": "glycan array binding signal (z-score)", "setting": "[9]", "result": 0.273},
      {"measurement": "glycan array binding signal (z-score)", "setting": "[10]", "result": -0.051},
      {"measurement": "glycan array binding signal (z-score)", "setting": "[11]", "result": -0.151},
      {"measurement": "glycan array binding signal (z-score)", "setting": "[12]", "result": -0.249},
      {"measurement": "glycan array binding signal (z-score)", "setting": "[13]", "result": 8.35},
      {"measurement": "glycan array binding signal (z-score)", "setting": "[14]", "result": 4.73},
      {"measurement": "glycan array binding signal (z-score)", "setting": "[15]", "result": 4.58},
      {"measurement": "glycan array binding signal (z-score)", "setting": "[16]", "result": 0.63},
      {"measurement": "glycan array binding signal (z-score)", "setting": "[17]", "result": 7.59},
      {"measurement": "glycan array binding signal (z-score)", "setting": "[18]", "result": 11.5},
      {"measurement": "glycan array binding signal (z-score)", "setting": "[19]", "result": 1.48},
      {"measurement": "glycan array binding signal (z-score)", "setting": "[20]", "result": 0.224},
      {"measurement": "glycan array binding signal (z-score)", "setting": "[21]", "result": -0.109},
      {"measurement": "glycan array binding signal (z-score)", "setting": "[22]", "result": 1.52},
      {"measurement": "glycan array binding signal (z-score)", "setting": "[23]", "result": 8.06},
      {"measurement": "glycan array binding signal (z-score)", "setting": "[24]", "result": 0.326}
    ]}
  ]
}
